The text below walks through data of PubChem BioAssay AID1962 (The Scripps Research Institute Molecular Screening Center, 2009).

Each structure is given as a SMILES string. Out of some 300,000 compounds screened, about 2,500 (0.83%) were called active. This is one part of a sample in which actives are shown more often than they occur. Unmarked numbers belong to inactive results.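 Rule for the calls: active = inhibition above the mean of all tested compounds plus 3 SD, set per screening campaign (cut at about 24% in these data); inactive = the rest.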

The test system of the experiment is tRNA 2'-phosphotransferase TPT1 (Candida albicans SC5314). In words: Candida albicans TPT1 enzyme inhibitors, primary screen, biochemical, fluorescence polarization (AID 1962).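 Note: plate controls were DMSO alone for no effect and ferristatin control at 100 nM for full effect.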 To be noted: recombinant caTPT1, FP RNA substrate dephosphorylation; at 5 µM; active compounds read high.
The term inhibition denotes the drop in the measured response relative to a control, in per cent. For the molecule `O=C(N/N=C/c1cccnc1)c1cc2ccccc2cc1O`, the inhibition is -1.97%.

For the molecule `Cc1cc(/C=C2/SC(=O)N(CC(=O)N3CCCC3)C2=O)ccc1N1CCOCC1`, the inhibition is 38.1% (active).

In the case of `COc1ccc(C2=NN(C(=O)c3ccccc3C(=O)O)C(c3ccccc3O)C2)cc1` (stereo not given), the inhibition is 35.3% (active).

Regarding `CC(=O)N1c2ccccc2N(Cc2ccc([N+](=O)[O-])cc2)C(=O)C1(C)C`, the inhibition was 9.11%.

Consider `O=C(NC1CCCCC1)C1CCCN(S(=O)(=O)c2ccc(Br)s2)C1` (stereo not given), for which the inhibition was -22.4%.

For `CCc1cccc(C)c1N(C(=O)Cn1c(CO)nc2ccccc21)C(C)COC` (stereo not given), the inhibition was -1.41%.

Turning to `C=CCn1c(COc2ccc(F)cc2)nnc1SCC(=O)Nc1cccc(S(N)(=O)=O)c1`, the inhibition is -5.67%.

On to `CCOC(=O)c1sc(/N=C/C2=C(O)CC(C)(C)CC2=O)c(C(=O)OCC)c1C`, for which the inhibition is -1.8%.

For the molecule `CN(c1ccccc1)c1ccc(/C=c2\s/c(=C(/C#N)C(=O)C(C)(C)C)n(Cc3ccco3)c2=O)cc1`, the inhibition was 151% (active).

Regarding `Cc1cccn2c(=O)c(/C=C3\SC(=S)N(CC(C)C)C3=O)c(NCCCOC(C)C)nc12`, the inhibition was 63.5% (active).

`COc1ccc(C(C(=O)NC2CCCCC2)N(C(=O)Cc2c[nH]c3ccccc23)c2ccccc2)cc1OC` (stereo not given): the inhibition is 4.78%.

Consider `CCOC(=O)CNC(=O)/C(=C\c1ccc(F)cc1)NC(=O)c1ccccc1`, for which the inhibition is -8.38%.

`Cc1ccc(SCc2c(C(=O)N/N=C/c3cccnc3)nnn2-c2nonc2N)cc1`: the inhibition was 0.4%.

Consider `COc1ccccc1/C=N/Nc1nc(C)c(C(C)=O)s1`, for which the inhibition was 28% (active).

As to `Cc1nc(-c2ccc(Cl)cc2)sc1C1(C)CC(c2ccccc2F)=NO1` (stereo not given), the inhibition was 1.26%.

For `COc1ccc(C(=O)NC(C)c2nccs2)cc1OC1CCN(C(C)C)CC1` (stereo not given), the inhibition was 1.11%.

For the molecule `COC(=O)C1=C(N)Oc2c(oc(CO)cc2=O)C1c1c(F)cccc1Cl` (stereo not given), the inhibition is -1.2%.

Take `O=C(CNC(=O)C1COc2ccccc2O1)N/N=C/c1cc(Br)c(O)c(Br)c1` (stereo not given): the inhibition was 2.18%.

As for `O=C(N/N=C/c1c[nH]c2ccccc12)c1ccccc1O`, the inhibition was -1.65%.

Turning to `COc1ccc(N=C(C)c2sc3ccccc3c2O)cc1`, the inhibition is 63.5% (active).

`CC(C)(Oc1ccc(C2CC2(Cl)Cl)cc1)C(=O)O` (stereo not given): the inhibition was -2.25%.

`Cc1cccc(COc2ccccc2/C=N/Nc2ccc([N+](=O)[O-])cc2)c1`: the inhibition was 92.1% (active).

`NS(=O)(=O)c1ccc(NC(=S)NNC(=O)c2cccs2)cc1`: the inhibition is -0.11%.

With `O=C(NCCCN1CCOCC1)c1cnn2c(-c3ccccc3)cc(-c3ccccc3)nc12`, the inhibition is -0.23%.

`CC(C(=O)N1CCN(c2ccccc2F)CC1)c1ccc([N+](=O)[O-])cc1` (stereo not given): the inhibition is 0.08%.

In the case of `Cc1cc(C)n(CCC(=O)N2CCN(S(=O)(=O)c3ccc(C)c(C)c3)CC2)n1`, the inhibition was -1.67%.

`CCOC(=O)CC1C(=O)NCCN1c1nc2c(C)cccn2c(=O)c1/C=C1\SC(=S)N(C(C)CC)C1=O` (stereo not given): the inhibition was 145% (active).

For the molecule `CC(NC(=O)CC1SC(N)=NC1=O)c1ccccc1` (stereo not given), the inhibition was 2.18%.

For `Cc1cc(-c2ccc(S(=O)(=O)N3CCc4ccccc4C3)s2)on1`, the inhibition was -0.99%.

For the molecule `CCOc1ccc(CNC(=O)C2CCCN(c3nnc(C)c4c(C)n(-c5ccccc5)nc34)C2)cc1` (stereo not given), the inhibition is 1.81%.

On to `CC(C)(C)c1ccc(C(=O)NCCn2c(N)c(C#N)c3nc4ccccc4nc32)cc1`, for which the inhibition is 9.05%.

Regarding `COc1ccc2ccccc2c1CNc1nnnn1C`, the inhibition was -1.06%.

For `COc1ccc(/C=C(\C#N)C(=O)ONC2=NCCCCC2)cc1`, the inhibition is 0.43%.

In the case of `Cc1ccc(CC2S/C(=C(/C#N)C(=O)N3CCOCC3)N(c3ccccc3)C2=O)cc1` (stereo not given), the inhibition is 27.6% (active).

In the case of `Cc1ccccc1S(=O)(=O)N1[C@@H](c2cccc(Cl)c2)C(C(=O)O)=CC[C@H]1c1ccc(Cl)cc1`, the inhibition was -1.82%.

Consider `Cc1c(C)c2ccc(OCC(=O)N3CCC(C(=O)O)CC3)c(C)c2oc1=O`, for which the inhibition was -2.74%.

For `CC(C)NS(=O)(=O)c1ccc(NC(=O)c2cccnc2)cc1`, the inhibition is 6.23%.

Consider `COC(=O)c1c(C)oc(C)c1S(=O)(=O)Nc1ccc(C(C)C)cc1`, for which the inhibition was -2.31%.

As for `CCOC(=O)/C=c1\s/c(=C\c2ccc(C#N)cc2)c(=O)n1CC(=O)Nc1cccc(C)c1C`, the inhibition was 1.41%.

Turning to `CCOc1ccc(N=Cc2c(O)n(-c3cccc(C)n3)c(=O)c3ccccc23)cc1`, the inhibition is 1.89%.

Consider `Cn1c2ccccc2c2cc(/C=C(\NC(=O)c3ccccc3)C(=O)NCC(=O)O)ccc21`, for which the inhibition is 86.7% (active).

For the molecule `CCCCN(CC)C(=O)C1CCCN(S(=O)(=O)c2cccc3nsnc23)C1` (stereo not given), the inhibition was -2.13%.

Turning to `Cc1c(C(=O)N2CCCc3ccccc32)sc2nc(-c3ccccc3)cn12`, the inhibition was -1.15%.

Turning to `O=C1NN(c2ccccc2)C(=O)/C1=C/c1ccc(-c2cccc(C(=O)O)c2)o1`, the inhibition is -6.86%.

Consider `O=C(CSc1nc2ccc([N+](=O)[O-])cc2[nH]1)c1ccc(Cl)cc1`, for which the inhibition is -2.05%.

Turning to `OCC[C@H]1C[C@H](O)[C@@H](O)[C@]2(Cc3ccccc3CO2)O1`, the inhibition was 1.4%.

In the case of `CCCc1nc2c(C)cc(-c3nc4ccccc4n3C)cc2n1Cc1ccc(-c2ccccc2C(=O)O)cc1`, the inhibition is 1.15%.

For the molecule `CN(c1ccc(OCC(=O)OCC(=O)Nc2cccc([N+](=O)[O-])c2)cc1)S(=O)(=O)c1ccc(F)cc1`, the inhibition was -1.05%.

Turning to `CCC(c1nnnn1Cc1ccccc1)N(Cc1cc2cc(OC)ccc2[nH]c1=O)CC1CCCO1` (stereo not given), the inhibition is -1.86%.

On to `Nn1c(SCC(=O)Nc2nccs2)nncc1=O`, for which the inhibition is 0.93%.

Regarding `O=C(Nc1cc(-c2ccccc2)nn1-c1ccccc1F)c1ccc([N+](=O)[O-])cc1`, the inhibition is 1.59%.

Take `Cc1ccn2c(c1)nc(=O)c1cc(S(=O)(=O)N3CCC(C)CC3)ccc12`: the inhibition is 0.45%.

Take `O=C(N/N=C/c1sc(N2CCCCC2)nc1-c1cccs1)c1cccnc1`: the inhibition was 61.1% (active).

As for `CN(C)C1=NC[C@H](Cc2ccccc2)N1CCc1ccc(F)cc1`, the inhibition was -4.71%.

With `O=S(=O)(O)Oc1c[nH]c2ccccc12`, the inhibition was 25.4% (active).

Consider `CC1CCN(C(=O)c2ccc3c(=O)n4c(nc3c2)CCCCC4)CC1`, for which the inhibition was -0.96%.

With `CN(C)S(=O)(=O)c1cccc(-c2nn(-c3ccccc3)cc2/C=C2\SC(=S)N(CC(=O)O)C2=O)c1`, the inhibition is -1.23%.

On to `COc1ccc(/C=C2\SC(=O)N(CCC(=O)NC3CCS(=O)(=O)C3)C2=O)cc1` (stereo not given), for which the inhibition was -0.19%.

Consider `CC(C)(C)OC(=O)NNc1c2ccccc2nc2ccccc12`, for which the inhibition is -0.98%.

Consider `CCOC(=O)[C@H]1[C@H]2COc3ccc(OC)cc3[C@@H]2N2C(=O)c3ccc(F)cc3NC(=O)[C@@]12C`, for which the inhibition is 0.85%.
